Bioassay records from PubChem BioAssay.
Pf growth 96h: inhibits malaria parasite growth, 96 h; P. falciparum luciferase reporter growth, 96 h; Potency, µM (titrated, usually from 28.7 µM), actives largely listed as inhibitors; 6.9% of 320,000 active; AID 504834
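Cell-based qHTS: luciferase-tagged P. falciparum in erythrocytes (2% hematocrit, 0.05% parasitemia final) incubated with compounds for 96 hours, 37 C, 5% CO2; luciferase detection reagent then added and luminescence measured.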
Cycloheximide cs: affects cycloheximide protein synthesis inhibition readout, counter-screen; cell reporter, cycloheximide protein synthesis inhibition counterscreen; max response, %; 12% of 300,000 active; AID 2314; in the data active = max response mostly above about 13%, no sharp cut-off; inactive = mostly below about 14%; also: read at 38.3 µM for the half of the compounds with a filed dose
AMA1 RON2 block: disrupts binding of P. falciparum AMA1 to RON2; AID 720542; AlphaScreen AMA1-biotinylated RON2 peptide binding; Potency, µM (top dose mostly 58.2 µM), usual class: inhibitors; 0.2% of 360,000 active; also: nearly all actives have a fitted effect of over 45% in size
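AMA1 (3D7) with his tag at 25 nM final met compounds first, then biotinylated RON2 peptide at 25 nM; detection used donor plus acceptor beads, 10 µg/mL apiece, read by AlphaScreen after 30 min at room temperature.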
Shiga toxin inh: Shiga toxin inhibition; Vero cells, Shiga toxin protein synthesis inhibition reporter; inhibition, % at 38.7 µM; 9.2% of 290,000 active; AID 2315; in the data active = inhibition mostly above about 28%, no sharp cut-off; inactive = mostly below about 43%
Pf growth 48h: inhibits P. falciparum growth in the first generation, 48 h | P. falciparum luciferase growth in erythrocytes, 48 h | 5.9% of 310,000 active | Potency, µM (titrated, usually from 28.7 µM), most hits filed as inhibitors
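Parasite viability was followed by luminescence of a genomically integrated firefly luciferase. Cultures held 0.1% parasitemia at 2% hematocrit (final), incubated under 5% CO2 at 37 C.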
HCV inhibitor: inhibitors of hepatitis C virus infection | Huh7.5.1 HCVcc-Cre infection, luciferase reporter, 44 h | Potency, µM (top dose mostly 41.8 µM), usual class: inhibitors | 3.4% of 340,000 active
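Compounds are dispensed onto cells plated 4 h earlier at 1,000 per well, with HCVcc-Cre virus (about 0.5 moi) added next. Following 44 h of culture, luminescent signal is measured for 15 sec after 15 min with substrate at room temperature.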
Large screens that a line does not name were inactive. A selection: hits, their analogues and other compounds. The true share with any hit is near 21%. Unless noted, calls follow the shape of the dose curve; as a rule, active = well fitted curve in the direction sought with a large enough effect; inconclusive = small, poorly fitted or top-dose-only effect, or another doubt; inactive = no such curve, though single readings can be large; an effect the other way counts as inactive or inconclusive.

Cc1cc(=O)oc2cc(OCC(=O)N3CCN(C(=O)C4COc5ccccc5O4)CC3)c(Cl)cc12 (centres undefined)	Pf growth 96h 13µM, HCV inhibitor inconclusive
CN(CC(=O)Nc1cccc(F)c1)C(=O)c1cccc(S(=O)(=O)N2CC3(C)CC2CC(C)(C)C3)c1 (centres undefined)	Pf growth 96h inconclusive, Pf growth 48h inconclusive (no result: Cycloheximide cs, Shiga toxin inh)
COc1ccc(-c2c(-c3ccsc3)oc3c2C(O)CCC3)cn1 (centres undefined)	none (no result: Pf growth 96h, Cycloheximide cs, Shiga toxin inh, Pf growth 48h, HCV inhibitor)
COc1ccc(C(=O)CNc2cccc(F)c2)cc1	Cycloheximide cs 50, Shiga toxin inh 87
CCN(C(=O)Cn1nc(C)c([N+](=O)[O-])c1C)c1c(N)n(Cc2ccccc2)c(=O)[nH]c1=O	Pf growth 48h inconclusive (no result: Cycloheximide cs, Shiga toxin inh)
O=C(N/N=C/c1ccc(OC(F)F)cc1OC(F)F)c1ccc(Br)cc1	Pf growth 96h inconclusive, HCV inhibitor inconclusive
O=C(N/N=C/c1cccc2ccccc12)c1cc(C2CC2)[nH]n1	Cycloheximide cs 22, Shiga toxin inh 75
NS(=O)(=O)c1ccc(CCNC(=O)Cc2cccs2)cc1	Pf growth 96h inconclusive (no result: Shiga toxin inh)
CN(C)N=Nc1ccc(-c2cn(Cc3ccccc3)cn2)cc1	Pf growth 96h 4.7µM, Cycloheximide cs 47, Shiga toxin inh 41, Pf growth 48h inconclusive
COc1ccc(NC(=O)c2ccc(-c3ccc([N+](=O)[O-])cc3)o2)cc1OC	HCV inhibitor inconclusive
CC(=O)Nc1ccc2c(c1)CCCC2=O	Cycloheximide cs 15.6
Cc1ccc(S(=O)(=O)N2CCCCC2)cc1NC(=O)Cn1ncc(Cl)c(Cl)c1=O	HCV inhibitor 0.71µM (no result: Pf growth 96h, Cycloheximide cs, Shiga toxin inh, Pf growth 48h)
Cn1c(=O)n(C)c2cc(/C=N/N=C3/NC(=O)C(CC(=O)O)S3)ccc21 (centres undefined)	none
c1cncc(Nc2nc(-c3cccnc3)cs2)c1	HCV inhibitor inconclusive (no result: Pf growth 96h)
COc1ccc(C(=O)Nc2nnc(SCC(=O)NC3CC3)s2)cc1	Pf growth 96h inconclusive, Cycloheximide cs 39.3, Shiga toxin inh 50.5
Nc1ccc(-c2nnc(-c3ccc(N)cc3)o2)cc1	Cycloheximide cs 48, Shiga toxin inh 73
O=[N+]([O-])c1cccnc1Oc1ccc(C2SCCS2)cc1	Pf growth 96h 10µM, Cycloheximide cs 58, Shiga toxin inh 73, Pf growth 48h 4.7µM
CCCCC(=O)N/N=C(\C)CC(=O)Nc1ccccc1Br	none
CC1(C)C(=O)Nc2ccccc2N1C(=O)COC(=O)c1cccnc1Cl	none (no result: Pf growth 96h, Cycloheximide cs, Shiga toxin inh, Pf growth 48h)
S=C(NC1CCCCC1)N1CCc2ccccc2C1	Cycloheximide cs 38, Shiga toxin inh active, HCV inhibitor inconclusive
CC(C)(O)C(=O)N=Nc1c(O)[nH]c2ccccc12	Cycloheximide cs 33, Shiga toxin inh 61
O=C(Nc1cccc(-c2cccc(F)c2)c1)C1CCN(C2CCOCC2)CC1	Pf growth 96h 7.4µM, Pf growth 48h inconclusive, HCV inhibitor 13µM
O=C(NCCc1ccccc1)C(=O)c1c[nH]c2ccccc12	Cycloheximide cs 39.8, Shiga toxin inh 60.7, Pf growth 48h inconclusive
Cc1sc2cc3c(c(C(=O)c4ccccc4)[n+]2c1C)-c1cccc2cccc-3c12	Pf growth 96h 0.329µM, Pf growth 48h 0.828µM, HCV inhibitor 10µM
COC(=O)C1CCN(C(=O)C2CCCCC2)CC1	Pf growth 96h inconclusive, HCV inhibitor 5µM
COC1CCCCC1Nc1cccc(SC)c1 (centres undefined)	none (no result: Pf growth 96h)
COc1cccc(-n2c(Cc3cc(=O)[nH]c(=O)[nH]3)nnc2SCC(=O)N2CCCCC2)c1	none (no result: Pf growth 48h)
CC1(C)C(=O)OC(c2cccn2-c2cccc([N+](=O)[O-])c2)C2(CCCCC2)C1=O (centres undefined)	Pf growth 48h 13µM (no result: AMA1 RON2 block)
COC(=O)CNC(=O)/C=C/c1ccc(OC)cc1	Cycloheximide cs 27, Shiga toxin inh 57
COc1ccc(-c2cn3c(C)c(C(=O)Nc4cccc(NC(C)=O)c4)sc3n2)cc1	Pf growth 96h inconclusive, Pf growth 48h inconclusive
COC(=O)c1cc(OC)c(OC)cc1NC(=O)c1ccc(C)cc1	HCV inhibitor inconclusive (no result: Pf growth 48h)
COC(=O)c1cnn(-c2ccccc2)c1/C=N/NC(=S)Nc1ccc(Cl)cc1	Pf growth 48h inconclusive, HCV inhibitor inconclusive
Cc1nc2cc(NC(=O)c3ccc(Br)s3)ccc2s1	Cycloheximide cs 62.9, Shiga toxin inh 117.1, HCV inhibitor 11.2µM
CCC(C)NC(=O)c1ccc(CSCc2cccc(F)c2)o1 (centres undefined)	Pf growth 96h inconclusive, Cycloheximide cs 25, HCV inhibitor inconclusive (no result: Pf growth 48h)
Cc1ccc(-n2ncc3c(=O)n(CC(=O)NC4CCCCC4)cnc32)cc1C	Pf growth 96h inconclusive
